Laboratory results from PubChem BioAssay (Tox21).
Several values for one entry are separate records, joined by “and”; a condition that tells them apart may be missing. Equal entries are not always repeated. Inconclusive results are not listed. Activity calls are given as the source filed them. Unless noted, the call rests on the fitted dose curve; in most records, active means well fitted curve in the direction sought with a large enough effect in the repeat runs; inconclusive means weak or mixed curves; inactive means no such curve, though single readings can be large; an effect the other way counts as inactive or inconclusive.

Legend:
[1] = qHTS assay to identify small molecule antagonists of the estrogen related receptor (ERR) signaling pathway from Tox21 library - cell viability counter screen (AID 1224834); further: nearly all actives have a fitted effect of over 30% in size
Summary of the method: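 Multiplexed viability counter screen in ERR cells: 17.5 h compound exposure at 37 C, CellTiter-Fluor added, 30 min at 37 C/5% CO2, fluorescence read.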

[2] = biological target: Luciferin 4-monooxygenase (Photinus pyralis) (UniProt P08659); assay: qHTS assay to identify small molecule inhibitors of firefly luciferase (AID 1224835); further: nearly all actives have a fitted effect of over 25% in size; on activity change, negative = inhibition: series mostly up to about 120 µM
Sequence of Luciferin 4-monooxygenase (Photinus pyralis) (P08659 whole entry, looked up): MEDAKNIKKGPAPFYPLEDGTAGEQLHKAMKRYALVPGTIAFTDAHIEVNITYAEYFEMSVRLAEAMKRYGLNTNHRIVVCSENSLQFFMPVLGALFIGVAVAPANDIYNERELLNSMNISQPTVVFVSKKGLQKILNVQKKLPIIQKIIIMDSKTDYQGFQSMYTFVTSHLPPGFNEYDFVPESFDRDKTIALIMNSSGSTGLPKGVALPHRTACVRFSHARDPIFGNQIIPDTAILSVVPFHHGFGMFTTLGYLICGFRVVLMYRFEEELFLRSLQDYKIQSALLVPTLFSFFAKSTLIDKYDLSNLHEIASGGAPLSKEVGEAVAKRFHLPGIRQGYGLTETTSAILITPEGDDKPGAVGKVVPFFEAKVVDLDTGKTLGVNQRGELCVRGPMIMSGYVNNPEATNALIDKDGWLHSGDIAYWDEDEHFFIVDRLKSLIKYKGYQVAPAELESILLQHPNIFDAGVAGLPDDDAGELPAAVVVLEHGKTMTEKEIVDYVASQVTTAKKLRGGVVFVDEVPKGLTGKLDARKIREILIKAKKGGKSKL
Summary of the method: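 Inhibition of purified Photinus luciferase is measured by luminescence. Substrate levels (D-luciferin, ATP) sit at their KM values. Each compound is tested in a concentration series.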

[3] = qHTS assay to identify small molecule antagonists of the constitutive androstane receptor (CAR) signaling pathway - cell viability counter screen (AID 1224837); further: nearly all actives have a fitted effect of over 45% in size; on activity change, negative = cytotoxicity: series mostly up to about 92 µM
Summary of the method: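 Read-out: CellTiter-Fluor fluorescence after 23 hr at 37 C/5% CO2. Cells: HepG2 double-stable for hCAR and CYP2B6-2.2kb. Compounds tested at 15 concentrations in the presence of CITCO, final concentration 50 nM.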

[4] = biological target: Nuclear receptor subfamily 1 group I member 3 (Homo sapiens) (UniProt Q14994); assay: qHTS assay to identify small molecule antagonists of the constitutive androstane receptor (CAR) signaling pathway (AID 1224838);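 further: HepG2 cells stably expressing hCAR with CYP2B6 luciferase reporter stimulated by CITCO; nearly all actives have a fitted effect of over 40% in size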
Sequence of Nuclear receptor subfamily 1 group I member 3 (Homo sapiens) (Q14994 whole entry, looked up): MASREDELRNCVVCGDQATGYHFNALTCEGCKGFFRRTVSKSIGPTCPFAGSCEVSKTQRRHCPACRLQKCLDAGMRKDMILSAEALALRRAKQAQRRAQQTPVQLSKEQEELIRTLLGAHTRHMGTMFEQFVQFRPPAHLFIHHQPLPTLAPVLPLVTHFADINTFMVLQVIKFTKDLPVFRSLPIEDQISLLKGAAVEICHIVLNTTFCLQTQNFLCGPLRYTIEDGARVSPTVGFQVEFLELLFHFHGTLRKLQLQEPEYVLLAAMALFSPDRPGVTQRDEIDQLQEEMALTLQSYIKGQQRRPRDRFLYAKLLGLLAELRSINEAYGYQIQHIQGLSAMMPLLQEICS
Summary of the method: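 Read-out: ONE-Glo luciferase luminescence after 30 min at room temperature. HepG2-CYP2B6-hCAR double-stable cells, compounds in 15-point titration plus 50 nM CITCO final, 24 h at 37 C/5% CO2.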

[5] = biological target: Nuclear receptor subfamily 1 group I member 3 (Homo sapiens) (UniProt Q14994); assay: qHTS assay to identify small molecule agonists of the constitutive androstane receptor (CAR) signaling pathway (AID 1224839); further: nearly all actives have a fitted effect of over 15% in size
Summary of the method: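 In this screen, CAR-driven CYP2B6 promoter activity is measured by luminescence in HepG2-CYP2B6-hCAR cells after 24 h with test compounds and 0.75 uM PK11195 (final concentration).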

[6] = qHTS assay to identify small molecule antagonists of the estrogen related receptor signaling pathway with the pleiotropic PPARgamma coactivator (PGC) from Tox21 10K library - cell viability counter screen (AID 1224840; active means well fitted cell-killing curve with a large enough effect in the repeat runs, not every such curve was filed as active; further: nearly all actives have a fitted effect of over 40% in size)
Summary of the method: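 Fluorescence read-out of CellTiter-Fluor viability reagent, added after cells had been exposed to compound in DMSO for 17.5 h at 37 C; 30 min development at 37 C/5% CO2. Cells: PGC/ERR line, 2,000/well.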

[7] = qHTS assay to identify small molecule agonists of the estrogen related receptor signaling pathway with the pleiotropic PPARgamma coactivator (PGC) from Tox21 10K library (AID 1224842); further: nearly all actives have a fitted effect of over 15% in size
Summary of the method: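 Luminescence from One-Glo (30 min, room temperature) measured after PGC/ERR cells had 18 h at 37 C with pinned compound (23 nL in DMSO). Cells had been seeded at 2,000 per well and pre-incubated 6 h.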

[8] = biological target: Thyrotropin receptor (Homo sapiens) (UniProt P16473); assay: qHTS assay to identify small molecule agonists of the thyroid stimulating hormone receptor (TSHR) signaling pathway (AID 1224843; calls by dose curve; further: nearly all actives have a fitted effect of over 45% in size)
Sequence of Thyrotropin receptor (Homo sapiens) (P16473 whole entry, looked up): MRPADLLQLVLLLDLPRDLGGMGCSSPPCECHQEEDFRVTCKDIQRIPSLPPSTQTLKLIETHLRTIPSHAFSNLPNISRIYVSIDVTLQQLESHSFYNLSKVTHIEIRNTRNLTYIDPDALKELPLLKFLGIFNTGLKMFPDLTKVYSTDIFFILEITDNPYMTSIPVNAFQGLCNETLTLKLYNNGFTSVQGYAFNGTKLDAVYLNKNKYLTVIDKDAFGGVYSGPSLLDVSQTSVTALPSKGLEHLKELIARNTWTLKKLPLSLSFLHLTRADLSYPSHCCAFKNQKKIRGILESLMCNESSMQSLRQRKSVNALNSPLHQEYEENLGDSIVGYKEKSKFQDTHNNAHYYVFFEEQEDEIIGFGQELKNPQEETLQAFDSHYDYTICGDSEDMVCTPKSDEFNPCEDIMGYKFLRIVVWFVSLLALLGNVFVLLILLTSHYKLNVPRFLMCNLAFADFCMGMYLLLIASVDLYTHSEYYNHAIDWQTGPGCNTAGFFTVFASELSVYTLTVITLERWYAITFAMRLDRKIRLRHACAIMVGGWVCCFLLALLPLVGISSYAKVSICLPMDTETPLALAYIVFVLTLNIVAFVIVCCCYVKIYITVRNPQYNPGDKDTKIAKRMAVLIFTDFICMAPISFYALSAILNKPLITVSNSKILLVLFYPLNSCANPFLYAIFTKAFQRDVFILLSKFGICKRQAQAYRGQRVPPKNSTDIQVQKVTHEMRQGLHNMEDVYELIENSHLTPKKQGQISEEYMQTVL
Summary of the method: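 A cell-based cAMP HTRF format was run in TSHR-transfected HEK293 cells, 800 per well. Treatment: 30 min, room temperature. Detection: 1 h with labelled cAMP and anti-cAMP cryptate. Concentration-response over 15 points, three replicates.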

[9] = qHTS assay to identify small molecule agonists of the constitutive androstane receptor (CAR) signaling pathway - cell viability counter screen (AID 1224836); further: nearly all actives have a fitted effect of over 45% in size; on viability change, negative = cytotoxic: series mostly up to about 92 µM
Summary of the method: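 Compound titrations (15 concentrations) went onto HepG2-CYP2B6-hCAR cells 4 h after seeding, alongside PK11195 at a final 0.75 uM; a 23 h, 37 C/5% CO2 incubation preceded CellTiter-Fluor viability measurement.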

[10] = qHTS assay to identify small molecule antagonists of the estrogen related receptor signaling pathway with the pleiotropic PPARgamma coactivator (PGC) from Tox21 10K library (AID 1224841; call rule not given here; further: actives are mostly falling curves and most rising ones were filed inactive; nearly all actives have a fitted effect of over 50% in size; on activity, negative = inhibition: series mostly up to about 92 µM)
Summary of the method: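 Luminescence read-out (One-Glo luciferase reagent, 30 min at room temperature) from PGC/ERR cells exposed to DMSO-dissolved test compounds for 18 h at 37 C; cells, 2,000 per well, had been preincubated 6 h before compound transfer.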
On the % scale 0 is the no-effect control and ±100 the full control effect; potency means the concentration at half of the fitted maximal effect.

O=C1C=CC(=O)N1
inactive: Potency [5] | Potency [7]
active: Potency [1] 49.8 µM | Potency [2] 32.6 µM | Potency [3] 55.9 µM | Potency [4] 31.4 µM | Potency [6] 44.4 µM | Potency [8] 7.04 µM

Cc1ccc2oc(CN(Cc3ccccc3)C(=O)Nc3c(F)cc(F)cc3F)c(-c3ccc(Cl)cc3)c2c1
inactive: Potency [1] | Potency [2] | Potency [9] | Potency [3] | Potency [6] | Potency [7] | Potency [8]

Cc1cc(O)c(C(C)(C)C)cc1C(C)(C)C
active: Potency [1] 54.5 µM | Potency [9] 61.1 µM | Potency [6] 48.6 µM
inactive: Potency [2] | Potency [5] | Potency [7]

O=C(O)c1cc(O)c2c(c1)C(=O)c1cccc(O)c1C2=O
inactive: Potency [1] | Potency [2] | Potency [9] | Potency [4] | Potency [5] | Potency [6] | Potency [8]

O=C1C=CC(=O)N1c1ccc(Cc2ccc(N3C(=O)C=CC3=O)cc2)cc1
active: Potency [1] 30.6 µM | Potency [2] 15.9 µM | Potency [9] 54.5 µM | Potency [4] 27.3 µM | Potency [6] 27.3 µM
inactive: Potency [5]

C[C@H](CCC(=O)O)[C@H]1CC[C@H]2[C@@H]3CC[C@@H]4C[C@H](O)CC[C@]4(C)[C@H]3CC[C@]12C
inactive: Potency [1] | Potency [2] | Potency [3] | Potency [4] | Potency [5] | Potency [6] | Potency [7]

Cc1[nH]nc2c1N=C(c1ccccc1Cl)c1cc([N+](=O)[O-])ccc1N2
inactive: Potency [5] | Potency [8]
active: Potency [1] 24.3 µM | Potency [2] 63.3 µM | Potency [3] 21.7 µM | Potency [4] 7.7 µM | Potency [6] 34.4 µM

C1CCCC1
inactive: Potency [1] | Potency [2] | Potency [9] | Potency [4] | Potency [5] | Potency [6] | Potency [10] | Potency [7]

CCCCCCC[N+](CC)(CC)CCCCc1ccc(Cl)cc1
inactive: Potency [2] | Potency [9] | Potency [3] | Potency [6] | Potency [8]
active: Potency [1] 23.7 µM

Oc1cccc2cc3cccc(O)c3c(O)c12
active: Potency [2] 71.3 µM
inactive: Potency [1] | Potency [9] | Potency [3] | Potency [6] | Potency [8]

COc1cc(-c2ccc(N=C=O)c(OC)c2)ccc1N=C=O
inactive: Potency [1] | Potency [2] | Potency [3] | Potency [4] | Potency [5] | Potency [6] | Potency [10] | Potency [7]

C/C=C(\C)C(=O)OCc1ccccc1
active: Potency [2] 63.3 µM
inactive: Potency [1] | Potency [9] | Potency [3] | Potency [6] | Potency [7] | Potency [8]

CC(NN)c1ccccc1 (configuration not stated)
inactive: viability change, negative = cytotoxic [1] 6.9% [at 19 µM] | activity change, negative = inhibition [2] -10.4% [at 23.6 µM] | activity change, negative = cytotoxicity [3] 5.95% [at 19 µM] | activity, negative = inhibition [4] 27.3% [at 19 µM] | viability change, negative = cytotoxic [6] -1.05% [at 19 µM]

Cc1cc(N)c(S(=O)(=O)O)cc1Cl
inactive: Potency [1] | Potency [2] | Potency [9] | Potency [3] | Potency [6] | Potency [7] | Potency [8]

CC/C(=C(\c1ccc(O)cc1)c1ccc(OCCN(C)C)cc1)c1ccccc1
active: Potency [1] 68.7 µM | Potency [9] 68.7 µM | Potency [6] 48.7 µM
inactive: Potency [2] | Potency [5] | Potency [7]

O=c1cc(-c2ccc(O)cc2)oc2cc(O)cc(O)c12
active: Potency [1] 49.2 µM and 30.6 µM | Potency [2] 10.2 µM and 7.96 µM | Potency [9] 55.2 µM | Potency [5] 24.7 µM and 61.1 µM
inactive: Potency [4] | Potency [8]

Clc1ccc2cc3ccccc3cc2c1
active: Potency [5] 54.4 µM | Potency [7] 68.5 µM
inactive: Potency [1] | Potency [2] | Potency [9] | Potency [6]

O=[N+]([O-])c1ccccc1Nc1ccccc1
inactive: Potency [1] | Potency [2] | Potency [3] | Potency [4] | Potency [6] | Potency [8]

O=c1[nH]sc2ccccc12
inactive: Potency [5] | Potency [7]
active: Potency [1] 61.1 µM | Potency [2] 20 µM | Potency [3] 27.3 µM | Potency [4] 21.7 µM | Potency [6] 48.6 µM

CCCCCCCCNC(C)C(O)c1ccc(SC(C)C)cc1 (configuration not stated)
inactive: Potency [2] | Potency [7]
active: Potency [1] 26.6 µM | Potency [9] 29.8 µM | Potency [3] 29.8 µM | Potency [6] 29.8 µM

CCCN(CCC)C(=O)C(CCC(=O)OCCCN1CCN(CCOC(=O)Cc2c(C)n(C(=O)c3ccc(Cl)cc3)c3ccc(OC)cc23)CC1)NC(=O)c1ccccc1 (configuration not stated)
inactive: Potency [2] | Potency [4] | Potency [5] | Potency [7] | Potency [8]
active: Potency [1] 23.7 µM | Potency [9] 23.7 µM | Potency [10] 29.8 µM

CNC(=O)c1ccccc1
inactive: Potency [1] | Potency [2] | Potency [9] | Potency [3] | Potency [6] | Potency [8]

CCCCCOc1ccccc1/C(=C\SC)n1ccnc1
active: Potency [1] 29.8 µM
inactive: Potency [2] | Potency [9] | Potency [6] | Potency [7]

CO[Si](CCCNc1ccccc1)(OC)OC
inactive: Potency [1] | Potency [2] | Potency [9] | Potency [4] | Potency [5] | Potency [6] | Potency [8]

CN(C)CCCOC1(Cc2ccccc2)CCCCCC1
inactive: Potency [1] | Potency [2] | Potency [9] | Potency [3] | Potency [6] | Potency [8]

CSc1cnc(C)cn1
inactive: Potency [1] | Potency [2] | Potency [9] | Potency [3] | Potency [6] | Potency [8]

O=C(O)c1c(Cl)cccc1Cl
inactive: Potency [1] | Potency [2] | Potency [3] | Potency [4] | Potency [5] | Potency [6] | Potency [8]

O=C(NO)C1(NS(=O)(=O)c2ccc(Oc3ccc(F)cc3)cc2)CCOCC1
inactive: Potency [1] | Potency [2] | Potency [9] | Potency [3] | Potency [6] | Potency [7]

C=CC(=O)OCCn1c(=O)n(CCOC(=O)C=C)c(=O)n(CCOC(=O)C=C)c1=O
active: Potency [1] 17.2 µM | Potency [9] 48.6 µM | Potency [4] 24.3 µM | Potency [6] 15.4 µM | Potency [8] 27.3 µM
inactive: Potency [2] | Potency [5] | Potency [7]

CCCCCCCCCCCCCCCC[N+](C)(C)CCN(Cc1ccc(OC)cc1)c1ncccn1
active: Potency [1] 29.8 µM
inactive: Potency [2] | Potency [5] | Potency [6] | Potency [7] | Potency [8]

CC(C)(C)C1CCC(CC2=C(O)c3ccccc3C(=O)C2=O)CC1 (configuration not stated)
inactive: Potency [1] | Potency [2] | Potency [4] | Potency [5] | Potency [7] | Potency [8]

CCCCCCCCCCCCCCCCCC[N+](C)(C)C
active: Potency [1] 61.3 µM | Potency [3] 54.6 µM | Potency [10] 54.6 µM
inactive: Potency [2] | Potency [5] | Potency [7]

Cc1onc(-c2ccccc2Cl)c1C(=O)N[C@@H]1C(=O)N2[C@@H]1SC(C)(C)[C@@H]2C(=O)O
inactive: Potency [1] | Potency [2] | Potency [6]

CCCCCCCCCOC(=O)c1ccc(O)cc1
active: Potency [1] 53.7 µM | Potency [2] 70 µM
inactive: Potency [5] | Potency [10]

CC(C)(C)C(=O)OCOC(=O)C1N2C(=O)CC2S(=O)(=O)C1(C)C (configuration not stated)
inactive: Potency [1] | Potency [2] | Potency [3] | Potency [6] | Potency [8]

C=C(C)C(=O)OCC(O)COc1ccc(C(C)(C)c2ccc(OCC(O)COC(=O)C(=C)C)cc2)cc1 (configuration not stated)
inactive: Potency [2] | Potency [5] | Potency [7] | Potency [8]
active: Potency [1] 48.6 µM | Potency [3] 61.1 µM | Potency [6] 30.6 µM | Potency [10] 43.3 µM

CCN(Cc1cccnc1)C(=O)c1cccc(Cl)c1[C@]1(C)C(=O)N(Cc2ccc(OC)cc2OC)c2ccc(Cl)cc21
active: Potency [1] 28.6 µM
inactive: Potency [2] | Potency [5]

CN(C)c1ccc(C2(c3ccc(N(C)C)cc3)OC(=O)c3cc(N(C)C)ccc32)cc1
inactive: Potency [1] | Potency [2] | Potency [4] | Potency [5] | Potency [6] | Potency [10] | Potency [7] | Potency [8]

CCCN(CCC)c1c([N+](=O)[O-])cc(C(F)(F)F)c(N)c1[N+](=O)[O-]
inactive: Potency [2] | Potency [7]
active: Potency [1] 48.4 µM | Potency [3] 68.4 µM | Potency [5] 13.6 µM | Potency [6] 43.1 µM | Potency [10] 38.5 µM | Potency [8] 6.09 µM

C/C=C1/C(=O)C[C@H]2[C@@H]3CCC4=CC(=O)CC[C@]4(C)[C@H]3CC[C@]12C
active: Potency [1] 60.9 µM | Potency [5] 8.61 µM
inactive: Potency [2] | Potency [4]

CCCCCCCC/C=C/CCCCCCCC1=NCCN1CCO
inactive: Potency [2] | Potency [5] | Potency [7]
active: Potency [1] 54.5 µM | Potency [3] 68.6 µM
